The values that follow come from PubChem BioAssay (Tox21).

Each structure is given as a SMILES string. “And” between values parts separate entries of the source, which are not always exact repeats. Equal values may be shown once. Values without a mark were called inactive. Results filed as inconclusive are left out. The source made the active and inactive calls. Unless noted, calls follow the shape of the dose curve; as a rule, active = well fitted curve in the direction sought with a large enough effect in the repeat runs; inconclusive = weak or mixed curves; inactive = no such curve, though single readings can be large; an effect the other way counts as inactive or inconclusive.

A short description of assay [1]: qHTS assay to test for compound auto fluorescence at 535 nm (green) in HEK293 cells (AID 720680). (In general: qHTS replaces the single test concentration by a dilution series.)
Assay [2] can be described thus: qHTS assay to test for compound auto fluorescence at 460 nm (blue) in HEK293 cell free culture (AID 720681). Summed up: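 Test compounds were pinned into cell-free culture medium (DMEM with 10% FBS) and fluorescence was read directly at Ex/Em 405/460 nm. Signals were expressed as fluorescence equivalents of triamterene, with DMSO vehicle as control.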
The nature of assay [3]: qHTS assay to test for compound auto fluorescence at 535 nm (green) in HEK293 cell free culture (AID 720682). The essentials: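 No cells present: wells hold DMEM supplemented with 10% FBS, into which compound or vehicle is pinned. Green emission is then recorded (485 nm excitation, 535 nm emission) and scaled to fluorescein.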
The nature of assay [4]: qHTS assay to test for compound auto fluorescence at 590 nm (red) in HEK293 cell free culture (AID 720683). Summed up:
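Tox21 10K library compounds were pinned into cell-free DMEM with 10% FBS and fluorescence was read at excitation 540 nm. Activity is expressed as Rose Bengal sodium equivalency.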

Assay [5] in a line: qHTS assay to test for compound auto fluorescence at 590 nm (red) in HepG2 cell free culture (AID 720684). The essentials:
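Red fluorescence (540 nm excitation, 590 nm emission) was measured after compound transfer into cell-free MEM supplemented with 10% FBS. Values are equivalencies against Rose Bengal sodium.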

The nature of assay [6]: qHTS assay to test for compound auto fluorescence at 460 nm (blue) in HepG2 cell free culture (AID 720685). Summed up:
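Compound (23 nL) or DMSO pinned into cell-free MEM with 10% FBS; blue fluorescence read at 405/460 nm excitation/emission, expressed as auto-fluorescence equivalency to triamterene.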

Assay [7] in a line: qHTS assay to test for compound auto fluorescence at 535 nm (green) in HepG2 cell free culture (AID 720686).
Assay [8] can be described thus: qHTS assay to test for compound auto fluorescence at 460 nm (blue) in HepG2 cells (AID 720687). The essentials: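 Cells (2,000/well in MEM with 10% FBS) attached overnight at 37 C, then were exposed to compound or DMSO for 1 hr at 37 C, 5% CO2. Fluorescence read at Ex/Em 405/460 nm, expressed as triamterene-equivalent signal.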
The nature of assay [9]: qHTS assay to identify small molecule antagonists of the glucocorticoid receptor (GR) signaling pathway - cell viability counter screen (AID 720693). Also: nearly all actives have a fitted effect of over 55% in size. Also: potency is read from the fitted curve at half-maximal effect.
Assay [10] in a line: qHTS assay for identifying genotoxic compounds that show differential cytotoxicity against isogenic chicken DT40 cell lines with known DNA damage response pathways - wild type cell line (AID 743012). Also: nearly all actives have a fitted effect of over 60% in size. Also: potency is read from the fitted curve at half-maximal effect. Summed up:
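Cells (DT40 wild type, 300/well) are treated with DMSO-dissolved compounds after a ~0.5 h pre-incubation and kept 40 h at 37 C/5% CO2. Viability is then measured by CellTiter-Glo luminescence following 30 min at room temperature.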

Assay [11] is described as follows: qHTS assay for identifying genotoxic compounds that show differential cytotoxicity against isogenic chicken DT40 cell lines with known DNA damage response pathways - Rev3 mutant cell line (AID 743014). Also: nearly all actives have a fitted effect of over 55% in size. Also: potency is read from the fitted curve at half-maximal effect.
A short description of assay [12]: qHTS assay for identifying genotoxic compounds that show differential cytotoxicity against isogenic chicken DT40 cell lines with known DNA damage response pathways - Rad54/Ku70 mutant cell line (AID 743015). Also: nearly all actives have a fitted effect of over 60% in size. Also: potency is read from the fitted curve at half-maximal effect.
The target in assay [13] is Glucocorticoid receptor (Homo sapiens) (UniProt P04150). Briefly: qHTS assay to identify small molecule antagonists of the glucocorticoid receptor (GR) signaling pathway (AID 720692; active = well fitted inhibition curve with a large enough effect in the signal ratio in the repeat runs, not every such curve was filed as active; the % refers to the signal ratio; also: potency is read from the fitted curve at half-maximal effect). The essentials: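 Cells plated, rested 4 h at 37 C/5% CO2; compounds in DMSO pin-transferred; dexamethasone added to 5 nM final; 18 h at 37 C; B/G FRET substrate added, 2 h room temperature; fluorescence measured.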
Sequence of Glucocorticoid receptor (Homo sapiens) (P04150 whole entry, looked up): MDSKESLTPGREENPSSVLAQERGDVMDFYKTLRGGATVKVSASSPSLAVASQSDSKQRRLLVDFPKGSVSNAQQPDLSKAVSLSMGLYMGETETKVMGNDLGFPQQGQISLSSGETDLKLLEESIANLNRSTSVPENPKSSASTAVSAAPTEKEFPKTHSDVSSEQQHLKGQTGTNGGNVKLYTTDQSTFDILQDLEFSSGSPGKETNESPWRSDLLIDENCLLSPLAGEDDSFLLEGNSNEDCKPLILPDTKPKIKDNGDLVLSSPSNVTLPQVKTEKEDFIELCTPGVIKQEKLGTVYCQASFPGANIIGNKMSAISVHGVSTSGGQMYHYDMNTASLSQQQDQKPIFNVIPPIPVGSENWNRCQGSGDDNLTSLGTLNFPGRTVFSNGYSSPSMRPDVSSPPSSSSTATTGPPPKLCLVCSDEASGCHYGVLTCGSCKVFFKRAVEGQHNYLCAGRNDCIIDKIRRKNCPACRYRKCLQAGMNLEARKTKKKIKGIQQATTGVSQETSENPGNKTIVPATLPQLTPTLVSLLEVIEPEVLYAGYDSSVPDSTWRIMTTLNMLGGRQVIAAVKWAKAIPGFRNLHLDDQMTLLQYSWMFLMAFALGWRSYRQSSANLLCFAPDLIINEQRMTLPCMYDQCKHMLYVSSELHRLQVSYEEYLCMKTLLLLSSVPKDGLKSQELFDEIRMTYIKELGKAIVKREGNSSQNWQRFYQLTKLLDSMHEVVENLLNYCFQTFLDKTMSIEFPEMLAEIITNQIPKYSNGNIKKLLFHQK

Assay [14] is described as follows: qHTS assay to identify small molecule antagonists of the androgen receptor (AR) signaling pathway - cell viability counter screen (AID 743033; also: nearly all actives have a fitted effect of over 45% in size).
The nature of assay [15]: qHTS assay to identify small molecule antagonists of the androgen receptor (AR) signaling pathway using the MDA cell line - cell viability counter screen (AID 743041; also: nearly all actives have a fitted effect of over 45% in size). The essentials: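 MDA-kb2 AR-luc human breast carcinoma cells (MMTV-luciferase, AR/GR responsive) were treated with compounds plus R1881 agonist for 16 h at 37 °C. Viability was read as CellTiter-Fluor fluorescence in the same wells as the reporter assay.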

The target in assay [16] is Androgen receptor (Homo sapiens) (UniProt P10275). Briefly: qHTS assay to identify small molecule antagonists of the androgen receptor (AR) signaling pathway (AID 743035; active = well fitted inhibition curve with a large enough effect in the signal ratio in the repeat runs, not every such curve was filed as active; the % refers to the signal ratio; also: potency is read from the fitted curve at half-maximal effect). Summed up: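 Antagonism is scored as loss of R1881-driven beta-lactamase reporter expression in HEK293 cells carrying the reporter under a UAS element, after 16 h co-treatment at 37C and a 2 h room-temperature FRET substrate read.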
Sequence of Androgen receptor (Homo sapiens) (P10275 whole entry, looked up): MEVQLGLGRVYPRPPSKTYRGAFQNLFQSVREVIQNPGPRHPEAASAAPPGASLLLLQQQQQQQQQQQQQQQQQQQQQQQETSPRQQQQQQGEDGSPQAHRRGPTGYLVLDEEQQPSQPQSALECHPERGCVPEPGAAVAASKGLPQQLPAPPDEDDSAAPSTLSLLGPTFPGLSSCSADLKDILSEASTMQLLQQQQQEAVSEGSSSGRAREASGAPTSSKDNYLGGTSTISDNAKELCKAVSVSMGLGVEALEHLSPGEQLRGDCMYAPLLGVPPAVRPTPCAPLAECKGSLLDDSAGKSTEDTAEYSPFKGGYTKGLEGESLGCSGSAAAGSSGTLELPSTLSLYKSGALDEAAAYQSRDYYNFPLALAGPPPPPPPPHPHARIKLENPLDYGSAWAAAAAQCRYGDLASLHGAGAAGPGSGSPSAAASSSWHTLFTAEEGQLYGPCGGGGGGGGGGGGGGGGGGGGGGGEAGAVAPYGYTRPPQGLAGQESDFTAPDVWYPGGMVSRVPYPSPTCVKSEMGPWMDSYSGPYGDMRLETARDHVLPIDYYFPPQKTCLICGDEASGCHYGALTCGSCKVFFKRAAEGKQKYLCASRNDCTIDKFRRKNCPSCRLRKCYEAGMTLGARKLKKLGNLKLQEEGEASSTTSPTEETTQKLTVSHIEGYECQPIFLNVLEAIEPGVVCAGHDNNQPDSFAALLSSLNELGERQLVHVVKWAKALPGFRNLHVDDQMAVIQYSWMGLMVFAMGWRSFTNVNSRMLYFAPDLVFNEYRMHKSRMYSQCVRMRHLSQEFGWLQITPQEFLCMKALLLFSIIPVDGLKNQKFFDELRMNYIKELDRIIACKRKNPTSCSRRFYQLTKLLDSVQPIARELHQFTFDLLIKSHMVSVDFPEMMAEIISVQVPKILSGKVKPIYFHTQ

For assay [17] the target is unchanged. Briefly: qHTS assay to identify small molecule agonists of the androgen receptor (AR) signaling pathway (AID 743036; active = well fitted activation curve with a large enough effect in the signal ratio in the repeat runs, with a control signal flat, not every such curve was filed as active; the % refers to the signal ratio). Summed up:
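Quantitative HTS of the Tox21 10K library in HEK293 cells bearing a stably integrated UAS-controlled beta-lactamase reporter. Compound exposure lasted 16 h at 37C. Reporter activity was detected by FRET substrate fluorescence after 2 h at room temperature.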

For assay [18] the target is unchanged. Briefly: qHTS assay to identify small molecule agonists of the androgen receptor (AR) signaling pathway using the MDA cell line (AID 743040; also: nearly all actives have a fitted effect of over 20% in size). The essentials: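 MDA-kb2 breast carcinoma cells stably carrying an MMTV-driven luciferase reporter (AR- and GR-responsive) were seeded and held 5 h at 37C, 0% CO2, then exposed to compounds in DMSO for 16 h. Luminescence was read 30 min after ONE-Glo addition.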

Assay [19] shares this target. Briefly: qHTS assay to identify small molecule antagonists of the androgen receptor (AR) signaling pathway using the MDA cell line (AID 743042; also: potency is read from the fitted curve at half-maximal effect; nearly all actives have a fitted effect of over 55% in size). The essentials:
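MDA-kb2 cells (human breast carcinoma, stably carrying an MMTV-luciferase reporter responsive to AR and GR) were plated at 3,000 cells/well and preincubated 5 hr at 37C, then given compound plus R1881 agonist for 16 h. ONE-Glo luminescence was read.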

Take `CC[C@H](C)[C@H]1O[C@]2(C=C[C@@H]1C)C[C@@H]1C[C@@H](C/C=C(\C)[C@@H](O[C@H]3C[C@H](OC)[C@@H](O[C@H]4C[C@H](OC)[C@@H](NC)[C@H](C)O4)[C@H](C)O3)[C@@H](C)/C=C/C=C3\CO[C@@H]4[C@H](O)C(C)=C[C@@H](C(=O)O1)[C@]34O)O2`: the outcome in [1], in [3], in assay [4] and in assay [5] was inactive. Besides, the Potency result in assay [2], in assay [6], in [7] and in assay [8] was “inactive” throughout. Further, the Potency in [9] was 12.3 µM (active); in [10] it was 0.686 µM (active); in assay [11], 0.686 µM (active); in [12] it was 0.864 µM (active).

Regarding `CCN(CC)C(=S)S`, the result in assay [1], in assay [3], in assay [4] and in assay [5] was inactive. Moreover, the Potency result in assay [2], in assay [6], in [7], in assay [8] and in assay [13] was “inactive” throughout. In addition, the Potency is 2.66 µM (active) and 5.42 µM (active) and 433 nM (active) in assay [10]; 5.31 µM (active) and 5.42 µM (active) and 486 nM (active) in assay [12].

As to `CSC1=N[C@@](C)(c2ccccc2)C(=O)N1Nc1ccccc1`, the call in [1], in [3], in assay [4] and in assay [5] was inactive. Moreover, the Potency result in assay [2], in assay [6], in [7], in assay [8] and in [9] was “inactive” each time. The Potency in assay [10] is 1.54 µM (active); in assay [11] it was 1.72 µM (active); in assay [12] it was 1.54 µM (active).

Regarding `ClC1=C(Cl)[C@]2(Cl)[C@@H]3[C@H]4C[C@H]([C@@H]5O[C@H]45)[C@@H]3[C@@]1(Cl)C2(Cl)Cl`, the call in [1], in [3], in assay [4] and in assay [5] was inactive. Moreover, the Potency entry in [2], in assay [6], in [7], in assay [8], in assay [13] and in assay [9] was “inactive” each time. In addition, the Potency entry in [14] and in assay [15] was “inactive” in each case. The Potency in assay [10] is 29.8 µM (active) and 27.3 µM (active); in assay [11], 9.68 µM (active); in assay [12], 17.2 µM (active).

For the compound `CC(Cl)CCl` (configuration not stated), the result in assay [1], in assay [3], in assay [4] and in assay [5] was inactive. In addition, the Potency entry in [2], in [6], in assay [7], in assay [8], in assay [13] and in [9] was “inactive” each time. The Potency entry in assay [10], in [11], in assay [12], in assay [14] and in assay [15] was “inactive” throughout.

For `CC(O)C(=O)[O][Hg][c]1ccccc1` (configuration not stated), the outcome in [1], in assay [3], in assay [4] and in [5] was inactive. Moreover, the Potency result in assay [2], in [6], in assay [7] and in [8] was “inactive” throughout. The Potency in assay [9] is 0.549 µM (active); in [10], 0.273 µM (active); in assay [11] it was 0.217 µM (active); in assay [12], 0.154 µM (active).

On to `CC(C)N(C(=O)CCl)c1ccccc1`, for which the call in assay [1], in assay [3], in assay [4], in [5], in assay [17] and in assay [18] was inactive. For the same compound, the Potency result in assay [2], in [6], in [7] and in assay [8] was “inactive” in each case. For the same compound, the Potency in assay [13] was 24.5 µM (active); in [9], 54.9 µM (active); in [10] it was 21.7 µM (active) and 17.2 µM (active); in assay [11], 2.17 µM (active) and 3.86 µM (active); in assay [16], 8.71 µM (active) and 6.92 µM (active); in [19], 30.6 µM (active) and 21.7 µM (active).

Take `CC(C)(C)c1ccc(OP(=O)(Oc2ccccc2)Oc2ccccc2)cc1`: the outcome in assay [1], in assay [3], in [4] and in [5] was inactive. The Potency result in assay [2], in assay [6], in [7], in assay [8] and in assay [9] was “inactive” each time. Also, the figures for the Potency in assay [10], in assay [11] and in assay [12] were 61.5 µM (active), 27.5 µM (active) and 19.4 µM (active), respectively.

Regarding `C=CC(=C)C`, the call in assay [1], in assay [3], in assay [4] and in [5] was inactive. In addition, the Potency result in [2], in [6], in assay [7], in [8] and in assay [9] was “inactive” in each case. For the same compound, the Potency is 27.3 µM (active) in assay [10], 21.7 µM (active) in assay [11] and 24.3 µM (active) in assay [12].
